The results in this text go back to PubChem BioAssay AID652105 (National Center for Advancing Translational Sciences (NCATS), 2013).

The structures appear in SMILES notation. Hit rate of the full screen: of about 330,000 compounds, about 4,100 (1.2%) were called active. Not shown: some 2% with an inconclusive outcome. How the source made its calls: active means max response of -50% or lower; inconclusive means between -30% and -50%; inactive means -30% or higher. Shown is part of a subset that was picked to be rich in actives.
On the % scale 0 is the no-effect control and ±100 the full control effect.

Sequence of Phosphatidylinositol 5-phosphate 4-kinase type-2 alpha (Homo sapiens) (P48426 whole entry, looked up): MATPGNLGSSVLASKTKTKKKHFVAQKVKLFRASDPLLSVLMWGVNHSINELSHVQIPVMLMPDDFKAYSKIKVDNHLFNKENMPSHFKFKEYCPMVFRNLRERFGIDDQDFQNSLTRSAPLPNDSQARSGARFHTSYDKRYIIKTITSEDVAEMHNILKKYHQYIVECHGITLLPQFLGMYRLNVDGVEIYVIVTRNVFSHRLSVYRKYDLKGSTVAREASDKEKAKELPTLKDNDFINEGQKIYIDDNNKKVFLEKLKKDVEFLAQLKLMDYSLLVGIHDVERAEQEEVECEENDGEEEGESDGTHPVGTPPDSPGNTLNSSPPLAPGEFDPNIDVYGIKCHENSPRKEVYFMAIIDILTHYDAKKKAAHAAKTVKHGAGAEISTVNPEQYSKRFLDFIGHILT

The experiment addresses Phosphatidylinositol 5-phosphate 4-kinase type-2 alpha (Homo sapiens) (UniProt P48426). Kind of experiment: qHTS for Inhibitors of phosphatidylinositol 5-phosphate 4-kinase (PI5P4K). Further: value at the top dose of about 77 µM. As to conditions: PI5P4Kalpha enzyme, ADP-Glo luminescence, 60 min; hits give low values. The gist of the method: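 PI5P4Kalpha ADP-Glo assay; 5 microM ATP final; 60 min RT reaction; HEPES pH 7.4/EGTA/CHAPS, 5% DMSO; controls lacking substrate or enzyme; luminescent end-point.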
On the technique in general: In qHTS, concentration-response curves come from the screen itself.
Take `C=CCC[C@@H](CCCCC)OC(=O)/C=C/[C@@H](O)[C@H](O)C[C@H](O)CC=C`: the max response is 17.3% (inactive).
Next, `O=S1(=O)CCN(C2CCCCCCCCCCC2)CC1`: 7.96% (inactive); `CCC(c1nnnn1Cc1ccco1)N(Cc1cc2cc(OC)ccc2[nH]c1=O)C1CCCCC1` (stereo unspecified): -18.4% (inactive).
As for `O=c1ccc2c(-c3ccccc3S(=O)(=O)O)c3ccc(O)c(O)c3oc-2c1O`, the max response was -99.8% (active).
For the compound `Cc1cc(=O)n2[nH]c(-c3sccc3-n3c(C)ccc3C)cc2n1`, the max response was -57.4% (active).
The result for `O=C(O)c1ccccc1/C=N/Nc1ccc(S(=O)(=O)Nc2ccc(Cl)cc2)cc1[N+](=O)[O-]` reads -7.22% (inactive).
For the compound `CCOC(=O)N1CCN(C(=O)C[C@@H]2C[C@@]3(C(=O)OC)CC(C)(C)CC=C3N(Cc3ccco3)C2=O)CC1`, the max response was -4.8% (inactive).
The result for `CC(C)(C)CC(=O)Nc1nc(C(N)Cc2ccc(C(F)(F)F)cc2)cs1` (stereo unspecified) reads 0.168% (inactive).
As for `O=C(CSc1nc2ccccc2c(=O)[nH]1)Nc1nc(-c2ccc(Br)cc2)cs1`, the max response was 2.06% (inactive).
Next, `CN(C)/N=C/c1cc(Cl)cc([N+](=O)[O-])c1O`: -13.3% (inactive); `CCCCCNC(=O)C1C(=O)Nc2ccccc2C(=O)N1C(C)(C)C` (stereo unspecified): -7.39% (inactive).
Take `Cc1cc(NC(=O)CSc2nnc(-c3ccco3)n2N)no1`: the max response was -9.01% (inactive).
The result for `N#Cc1c(-c2ccccc2)cc(-c2ccccc2)nc1SCC(=O)O` reads -13.7% (inactive); that for `CCCCc1c(-c2ccc(Cl)cc2)ncn1CCc1ccccc1OC`, 19% (inactive); that for `CC1=C(C(=O)OC(C)(C)C)C(c2ccc(Br)cc2)NC(=O)N1CCCC(=O)O` (stereo unspecified), -68.2% (active).
The result for `COc1cc(C=C(OC(C)=O)c2ccc3c(c2)OCO3)cc(OC)c1OC` reads 3.06% (inactive); that for `CC(CNC(=O)c1ccc(Br)o1)NC(=O)c1ccc(Br)o1` (stereo unspecified), -54.6% (active); that for `Cc1c(C(=O)NCc2ccc(C#N)cc2)sc(=O)n1Cc1ccc(C(=O)N(C)C)cc1`, -1.71% (inactive).
The result for `COc1ccc(Br)cc1/C=N/NC(=O)c1cccc(S(=O)(=O)N2CCOCC2)c1` reads -4.11% (inactive).
Turning to `COC(=O)C1(C(=O)OC)C[C@H](c2ccccc2)N(Cc2ccccc2OC)[C@@H]1c1ccccc1`, the max response was 15.9% (inactive).
The result for `CC1(C(=O)NCc2ccc(F)c(F)c2)Cc2c(-c3ccc4c(c3)OCO4)ccnc2O1` (stereo unspecified) reads 0.999% (inactive).
The result for `CCCCCCN1CCN(C2CN(Cc3cn(Cc4ccc(F)cc4)nn3)S(=O)(=O)C2)CC1` (stereo unspecified) reads 0.312% (inactive).
Regarding `Cc1ccc(/C=N/NC(=S)NC2CCCCC2)o1`, the max response is -0.109% (inactive).
The result for `O=C1NC(O)CCN1C1CC(O)C(CO)O1` (stereo unspecified) reads -0.0784% (inactive).
As to `CCOC(=O)C(C(=O)c1ccccc1)C(c1ccccc1)c1nccc2ccccc12` (stereo unspecified), the max response is -6.07% (inactive).
Regarding `CCOc1ccc(NC(=O)c2ccc(NC(=O)COC(=O)c3ccc(NC(=O)CC#N)cc3)cc2)cc1`, the max response is -67.8% (active).
The result for `O=C(Nc1ccc(Cl)c(C(F)(F)F)c1)C1Cc2c(-c3ccccc3Oc3ccccc3)ccnc2O1` (stereo unspecified) reads 6.93% (inactive).
For the compound `O=C(Nc1ccc(S(=O)(=O)N2CCOCC2)cc1)C1CCN(S(=O)(=O)c2ccc(Cl)cc2)CC1`, the max response is 11.3% (inactive).
Next, `O=C1CSC(=S)N1c1ccc(O)cc1`: -3.72% (inactive); `CC(C)C[C@H]1CNC(=O)C(=O)N1C[C@H]1CCCN1C[C@H](Cc1ccc(O)cc1)N1C[C@H](CC(C)C)N(CC2CCCCCC2)C(=O)C1=O`: -0.421% (inactive).
The result for `CCCCOCCCNC(=O)C[C@@H]1C[C@@]2(C(=O)OCC)CCCC=C2N(CCC2=CCCCC2)C1=O` reads 1.62% (inactive).
For `CC(C)(C)OC(=O)N1CCN(C(=O)c2[nH]c(C(F)(F)F)nc2-c2ccccc2)CC1`, the max response was 6.39% (inactive).
The result for `O=C(NC1=CC(=O)c2ccccc2C1=O)c1ccccc1` reads -2.02% (inactive).
Take `COc1ccc(Br)cc1/C=N/Nc1ccc(S(=O)(=O)Nc2ccccc2C(=O)O)cc1[N+](=O)[O-]`: the max response was -15.6% (inactive).
Next, `CCCC(=O)N1CCC1(C)C(=O)NCc1ccc(C(C)C)cc1` (stereo unspecified): -1.03% (inactive); `COc1ccc(C2OC(CCc3ccccc3)Cc3[nH]c(=S)[nH]c(=O)c32)cc1` (stereo unspecified): -4.14% (inactive).
Regarding `O=[n+]1c2c(n([O-])c3cc(Br)ccc31)CCC2`, the max response was -56.6% (active).
The result for `O=C(COc1ccccc1Cl)Nc1ccc(C(=O)c2ccc(C(=O)O)cc2)cc1` reads -70.5% (active); that for `COc1ccc(CNc2nc3c(c(=O)[nH]c(=O)n3C)n2Cc2ccccc2)cc1`, 6.3% (inactive).
Turning to `CC(C)C[C@H]1CNC(=O)C(=O)N1C[C@@H]1CCCN1C[C@H](Cc1ccccc1)N1C[C@H](CC(C)C)N(CC2CCCCCC2)C(=O)C1=O`, the max response was -0.689% (inactive).
Regarding `COc1ccc(C2=NN(c3nc4ccccc4s3)C(=O)C2)cc1`, the max response is -57.5% (active).
The result for `COC(=O)c1ccc2nc(-c3ccc(F)cc3)c(Cc3ccc(C)cc3)n2c1` reads 0.932% (inactive).
Next, `CCCCN1C(=O)C(CC(=O)NCc2cccs2)CC(C(=O)N2CCCCCC2)=C1C` (stereo unspecified): 8.96% (inactive); `CC1(Oc2ccccc2-c2ccno2)CCN(Cc2ccc(-c3ccccc3)o2)C1` (stereo unspecified): -1.74% (inactive); `CC1(C(=O)Nc2ccc3c(c2)OCCO3)CCN1C(=O)Cc1cc(F)ccc1F` (stereo unspecified): 2.77% (inactive).
Next, `O=C(/C=C/c1c(F)cccc1Cl)Nc1nn[nH]n1`: -56.7% (active); `CS(=O)(=O)c1ccc2nc(NC(=O)c3ccc(Cl)nc3)sc2c1`: -8.02% (inactive); `O=C(NNC(=O)c1cc2c(s1)CCCC2)c1ccccc1`: 0.43% (inactive).
In the case of `COc1cccc(CNC(=O)CN2C(=O)NC(Cc3ccccc3)(c3ccccc3)C2=O)c1` (stereo unspecified), the max response was -83.2% (active).
`CC1(C(=O)NCc2cccc3ccccc23)CCN1Cc1ccc(-c2ccccc2)o1` (stereo unspecified): the max response was 25.6% (inactive).
The result for `O=c1cc(CN2CCN(S(=O)(=O)/C=C/c3ccccc3)CC2)c2ccc(O)cc2o1` reads -55% (active); that for `COc1ccc(NC(=O)C2Cc3c(-c4ccc5c(c4)OCO5)ccnc3O2)cn1` (stereo unspecified), -13.8% (inactive).
Next, `CC(C)NC(=O)N1Cc2cc(C(=O)NCC(F)(F)F)nc(-c3cccc(-c4cc5ccccc5o4)c3)c2[C@@H]1CCO`: 10.9% (inactive); `CC1(C)OC(=O)C2=C(C[C@@H](C3CCCCC3)O[C@@H]2c2ccc(Cl)cc2)O1`: 10.9% (inactive).
`Cc1ccc(C)c(C(O)c2ncc(-c3cccc4ccccc34)[nH]2)c1` (stereo unspecified): the max response was -1.21% (inactive).
Next, `C#CCOCCOCCOCCNc1nc(N2CCN(C(=O)Cn3cc(CCO)nn3)CC2)nc(N2CCN(C(=O)Cn3cc(CCCN=C(N)N)nn3)CC2)n1`: 1.27% (inactive).
